High-throughput results deposited in PubChem BioAssay by several laboratories.
Sampled rows, rich in hits. Any-hit rate of the full collection: about 4.6%.
SKKanGAS inh: S. pyogenes SKKanGAS growth inhibitors in kanamycin, primary screen, streptokinase expression inhibitor project, SKKanGAS strain, BacTiter-Glo luminescence | inhibition, % at 7.5 µM | AID 1662, 2009 | 6 h | hit rate 1.3% among 300,000;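 active = mean replicate score, as percent of positive control median, at least 50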;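 also: strain carries kanamycin resistance gene driven by streptokinase promoter and grows in 40 µg/ml kanamycin; loss of luminescence reflects streptokinase promoter inhibition or plain growth inhibition; 0% = median of DMSO wells and 100% = positive control at its reference dose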
TIM10 inh: growth inhibitors of isogenic TIM10 control yeast, primary screen, counter-screen for tim10-1 yeast inhibitor project, luminescence, uHTS; hit rate 1.4% among 330,000; S. cerevisiae TIM10 strain growth, BacTiter-Glo luminescence, 24 h; inhibition, % at 10 µM;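 active = inhibition of 40% or more at the single tested concentration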;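 also: wild-type TIM10 isogenic control strain grown at permissive 25 °C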
tim23-1 inh: growth inhibitors of tim23-1 mutant yeast, primary screen, luminescence, uHTS. S. cerevisiae tim23-1 growth, BacTiter-Glo luminescence, 24 h. inhibition, % at 20 µM. hit rate 1.3% among 330,000. AID 463212, 2010;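 active = growth inhibition of the mutant yeast at or above 50%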;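 also: temperature-sensitive mutant grown at 25 °C; plate controls were DMSO-treated mutant yeast for no effect and medium wells lacking yeast for full effect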
tim10-1 inh: growth inhibitors of tim10-1 mutant yeast, primary screen, luminescence, uHTS; S. cerevisiae tim10-1 ts strain growth, BacTiter-Glo, 24 h; inhibition, % at 20 µM; hit rate 2.2% among 330,000; AID 463190, 2010;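 active = inhibition of at least 40%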;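 also: mutant grown at 25 °C; 0% = DMSO wells with yeast and 100% = wells holding no yeast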
NLRP3 yeast inh: NALP3 inflammasome inhibitors in reconstituted yeast, primary screen, luminescence, uHTS; AID 2825, 2010; hit rate 0.39% among 330,000; Yeast reconstituted NLRP3/ASC/caspase-1, beta-gal luminescence, 24 h; inhibition, % at 10 µM;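 active = inhibition of 50% or more; inactive = inhibition below 50%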;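 also: plate controls were induced DMSO wells for no effect and uninduced yeast grown without galactose for full effect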
An asterisk follows results filed as active; / = no result given.

SMILES	SKKanGAS inh	TIM10 inh	tim23-1 inh	tim10-1 inh	NLRP3 yeast inh
O=C(COc1cccc(Cl)c1)Nc1ccccc1N1CCCCC1	66*	9	21	11	23
CCc1ccc(OCC(=O)Nc2ccc3[nH]ncc3c2)cc1	-1	12	32	14	23
Cn1c(O)c(/C=N/NC(=O)c2cc3ccccc3cc2O)c2ccccc21	104*	1	20	-3	4
Oc1ccc(Br)cc1CNc1cccc2cccnc12	55*	16	25	7	29
Cc1nn(C(C)C(=O)NCCc2cccs2)c(=O)c2nn(-c3ccccc3)c(C)c12 (configuration not stated)	22	12	4	-3	11
COc1cccc(-c2nnc3sc(C4CCCCC4)nn23)c1	8	1	40	25	-15
O=C(Nc1nc(N2C(=O)c3ccccc3C2=O)n(-c2ccccc2)n1)c1ccc(Cl)cc1	56*	0	9	10	3
FC(F)(F)c1cc(N2CCN(Cc3ccccc3)CC2)c2ccccc2n1	50*	19	1	13	28
O=[N+]([O-])c1ccc(N=Nc2c(Cl)cc(O)cc2Cl)cc1	50*	/	/	/	/
COc1nc(NCCc2ccc(OC)c(OC)c2)nc(Nc2ccccc2)n1	1	-7	26	-1	18
CCC[C@H](CN[C@@H](CNC)[C@H](C)CC)NCCc1cc(C(F)(F)F)cc(C(F)(F)F)c1	51*	12	-9	13	32
O=C(NC1CCCCC1)NC1C2CC3CC(C2)CC1C3 (configuration not stated)	54*	16	28	26	20
CCC1CCCCN1S(=O)(=O)c1ccc(C(=O)Nc2nnc(C3CC3)o2)cc1 (configuration not stated)	60*	28	29	40	-5
COc1cnc(-c2ccccn2)nc1Oc1ccccc1Cl	71*	-1	-4	14	-14
CCc1ccc(OCC(=O)NNC(=O)C2CCC2)cc1	-4	-6	-10	-25	23
O=C(CN1C(=O)C(=O)N(C2CCCC2)C1=O)Nc1ccccc1OC(F)F	/	6	10	7	4
CCCc1nnc(SCC(=O)N2CCCCC2C)n1CCOC (configuration not stated)	-6	-1	10	-4	5
COc1ccc(Cl)cc1Nc1nc(NCCO)nc(N2CCCCC2)n1	19	24	48	28	12
CC(C)NC(=O)N(C)C[C@H]1Oc2c(NC(=O)C3CC3)cccc2C(=O)N([C@H](C)CO)C[C@@H]1C	/	-7	-2	-9	4
CCN(C[C@H]1N[C@@](Cc2ccccc2)(C(=O)OC)[C@H]2C(=O)N(C)C(=O)[C@@H]12)C(=O)Nc1ccc(Cl)cc1	/	0	-6	-1	9
Cc1ccc2nc(Nc3nc(-c4ccccc4)cc(=O)[nH]3)nc(C)c2c1	95*	-6	-18	-18	16
COc1ccc(-n2c(=S)[nH]c3cc(C(=O)Nc4ccc(C)c(F)c4)ccc3c2=O)c(OC)c1	76*	13	9	8	2
Oc1ccc(-c2[nH]ncc2-c2ccc(Cl)cc2)c(O)c1	-4	-7	7	-13	1
Cc1ccn2c(C(=O)NNC(=O)Nc3ccc(Cl)cc3)c(C)nc2c1	/	-3	-13	-6	10
Cc1c(C(=O)NNC(=O)c2ccccc2O)oc2ccc(Br)cc12	108*	/	/	/	/
SMILES	SKKanGAS inh	TIM10 inh	tim23-1 inh	tim10-1 inh	NLRP3 yeast inh
O=C(NC(=S)Nc1ccc(F)cc1)C1CCCCC1	1	15	42	23	27
COc1ccccc1Sc1nc(-c2ccccn2)ncc1OC	83*	-11	15	19	-6
COc1ccc2c(c1)C(=O)C(=O)N2	-1	-2	4	15	8
COc1ccc(-c2csc(/C(C#N)=C\c3ccc(O)c([N+](=O)[O-])c3)n2)cc1OC	95*	12	1	7	31
Cc1ccc2c(CN(C)Cc3ccc(Cl)cc3Cl)cc(=O)oc2c1	53*	15	11	9	3
Cc1cccc(NC(=O)COC(=O)CCc2c[nH]c3ccccc23)c1C	/	8	25	27	8
CCOC1(OCC)N=C(N)C2(C#N)C(c3cccc(C)c3)C12C#N (configuration not stated)	-5	8	3	2	-6
Nc1cc(-c2ccc(Br)cc2)nc2cc(-c3ccccc3)nn12	40	-6	8	4	25
CCC1CCCCN1S(=O)(=O)c1ccc(C(=O)Nc2nnc(C3=COCCO3)o2)cc1 (configuration not stated)	79*	-4	1	0	-3
O=C(Nc1nnc(-c2ccccc2Cl)o1)c1ccc(S(=O)(=O)N2CCCCCC2)cc1	107*	25	6	17	4
CC(/C=N/NC(=O)Cc1cccs1)=C\c1ccccc1	-2	-16	-7	-16	21
CC(C)(C)CC(=O)N1CCC(c2nc3c(nnn3Cc3c(F)cccc3Cl)c(=O)[nH]2)CC1	74*	20	10	12	-4
Cc1ccc(C)c(NC(=S)N2CCN(CCO)CC2)c1	-1	0	-2	7	4
Cc1nc2ccc(NC(=O)c3ccc(Cl)c(NC(=O)c4cccs4)c3)cc2s1	19	-10	21	-11	14
NS(=O)(=O)c1ccc(N=Nc2ccc(O)c3ncccc23)cc1	11	6	30	19	37
Clc1cccc(-c2nc(-c3ccccn3)no2)c1	12	1	-6	17	9
O=C(/C=C/c1ccccc1Cl)c1ccccc(=O)c1O	90*	/	/	/	/
O=C(OC1CCN(c2ccc([N+](=O)[O-])cc2)CC1)c1ccccc1	-9	20	10	7	-10
Cc1ccc(/C=N/NC(=O)c2ccncc2)o1	5	4	3	-16	14
O=C(Nc1nnc(-c2ccco2)o1)c1ccc(Cl)s1	51*	1	18	15	8
NC(=O)C1CCN(C(=O)CCSCc2ccc(Cl)c(Cl)c2)CC1	-6	-8	14	6	-2
CCCc1sc(N/N=C/c2ccccn2)nc1-c1ccc(F)cc1	96*	13	-2	-11	13
COc1ccc(C(=O)Cn2nnc(-c3ccccc3NC(=O)c3ccco3)n2)cc1	55*	12	-8	1	-4
c1ccc(-c2noc(-c3ccccc3-c3ccccc3)n2)cc1	75*	37	17	33	4
